Drawing on PubChem BioAssay AID782 (Emory University Molecular Libraries Screening Center, 2007), this text covers inhibition for 59 compounds.

Usually inhibition stands for the relative decrease from the control value, in per cent.

Structures are written as SMILES. In all, about 220,000 compounds went through this assay and about 800 (0.36%) were called active. Shown is part of a subset that was picked to be rich in actives. A number with no mark means an inactive call.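 Rule for the calls: active = inhibition above about 30% (limit read from the data); inactive = the rest.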

The target in the assay is Eukaryotic translation initiation factor 4E (Mus musculus) + Eukaryotic translation initiation factor 4 gamma 1 (Homo sapiens) (UniProt P63073+Q04637). As to the kind of experiment: blockers of eIF4G binding by eIF4E – biochemical, uHTS, TR-FRET, eIF4GI fragment, primary screen (AID 782).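 Note: 0% = full FRET control wells and 100% = background wells lacking eIF4GI fragment.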 Conditions: TR-FRET eIF4E-eIF4GI(517-606) binding, 2 h; at 21.7 µM; stronger effect = higher value. (In general: Time-resolved FRET reads energy transfer from a long-lived donor to a nearby acceptor.)
Sequence of Eukaryotic translation initiation factor 4E (Mus musculus) + Eukaryotic translation initiation factor 4 gamma 1 (Homo sapiens) (P63073 whole entry, looked up, the tested form may be a part): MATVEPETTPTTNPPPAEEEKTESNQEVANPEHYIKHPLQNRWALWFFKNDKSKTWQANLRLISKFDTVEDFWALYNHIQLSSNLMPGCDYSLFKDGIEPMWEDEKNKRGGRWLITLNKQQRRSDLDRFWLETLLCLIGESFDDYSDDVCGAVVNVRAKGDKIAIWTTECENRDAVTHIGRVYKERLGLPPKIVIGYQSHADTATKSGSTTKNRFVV
Sequence of Eukaryotic translation initiation factor 4E (Mus musculus) + Eukaryotic translation initiation factor 4 gamma 1 (Homo sapiens) (Q04637 whole entry, looked up, the tested form may be a part): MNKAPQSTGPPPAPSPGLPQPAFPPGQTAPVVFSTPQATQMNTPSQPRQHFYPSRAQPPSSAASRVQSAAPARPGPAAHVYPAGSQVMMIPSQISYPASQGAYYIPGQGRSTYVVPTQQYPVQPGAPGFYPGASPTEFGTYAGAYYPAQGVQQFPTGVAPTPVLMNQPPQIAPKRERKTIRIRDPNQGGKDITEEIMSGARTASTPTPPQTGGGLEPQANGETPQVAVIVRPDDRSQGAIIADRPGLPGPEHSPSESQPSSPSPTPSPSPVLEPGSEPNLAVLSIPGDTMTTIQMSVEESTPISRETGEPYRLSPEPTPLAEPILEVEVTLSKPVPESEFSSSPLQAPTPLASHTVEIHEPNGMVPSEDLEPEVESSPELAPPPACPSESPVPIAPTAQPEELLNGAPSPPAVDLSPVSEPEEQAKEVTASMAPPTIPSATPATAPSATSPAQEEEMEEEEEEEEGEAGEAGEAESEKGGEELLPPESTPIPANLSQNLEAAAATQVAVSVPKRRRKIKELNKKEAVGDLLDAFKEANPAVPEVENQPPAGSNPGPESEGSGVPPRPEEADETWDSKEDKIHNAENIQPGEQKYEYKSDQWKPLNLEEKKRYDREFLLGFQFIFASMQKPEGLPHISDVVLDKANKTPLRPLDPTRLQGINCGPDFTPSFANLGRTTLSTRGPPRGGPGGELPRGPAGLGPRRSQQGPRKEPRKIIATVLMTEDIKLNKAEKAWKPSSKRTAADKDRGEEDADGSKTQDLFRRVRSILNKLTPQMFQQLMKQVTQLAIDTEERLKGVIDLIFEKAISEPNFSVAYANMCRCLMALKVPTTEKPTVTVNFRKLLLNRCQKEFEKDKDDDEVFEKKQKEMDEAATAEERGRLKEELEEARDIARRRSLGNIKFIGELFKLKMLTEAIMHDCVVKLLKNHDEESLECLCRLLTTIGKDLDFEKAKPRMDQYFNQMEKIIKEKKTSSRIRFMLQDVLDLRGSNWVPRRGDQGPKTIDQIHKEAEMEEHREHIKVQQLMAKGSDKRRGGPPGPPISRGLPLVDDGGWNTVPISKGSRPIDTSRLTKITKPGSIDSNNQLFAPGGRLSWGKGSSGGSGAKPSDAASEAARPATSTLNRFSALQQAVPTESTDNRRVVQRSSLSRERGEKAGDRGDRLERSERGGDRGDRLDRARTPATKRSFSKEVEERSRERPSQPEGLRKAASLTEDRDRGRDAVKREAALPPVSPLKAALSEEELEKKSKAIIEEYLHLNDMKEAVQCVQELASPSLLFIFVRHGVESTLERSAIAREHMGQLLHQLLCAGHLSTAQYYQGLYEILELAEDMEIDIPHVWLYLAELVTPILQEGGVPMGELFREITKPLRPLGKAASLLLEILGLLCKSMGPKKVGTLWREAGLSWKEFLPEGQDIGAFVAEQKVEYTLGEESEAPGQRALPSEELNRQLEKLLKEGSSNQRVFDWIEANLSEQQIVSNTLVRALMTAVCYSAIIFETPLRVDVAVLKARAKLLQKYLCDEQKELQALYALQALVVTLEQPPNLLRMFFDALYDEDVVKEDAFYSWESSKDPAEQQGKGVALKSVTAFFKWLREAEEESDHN
Take `CC(C)(C)c1ccc(/C=C2\SC(=O)N=C2N)cc1`: the inhibition was 2.64%.

As for `Cc1ccc(C(=O)NC(=S)Nc2ccccc2C)cc1`, the inhibition was -1.48%. In the case of `O=c1[nH]c2ccccc2n2c(-c3ccccc3)nnc12`, the inhibition is 52.5% [fluorescence artefact?] (active). `CC(NC(=O)C(=O)NN=C1CCC(C(C)(C)C)CC1)c1ccccc1` (centres undefined): the inhibition was 2.57%.

With `Cc1cc(C)nc(Nc2n[nH]c(-c3ccccc3N)n2)n1`, the inhibition was 4.42%. For `O=[N+]([O-])C(=c1ccc2c(c1)N1C3=C(CCCC3)CC3CCCCC31N=2)[N+](=O)[O-]` (centres undefined) the value was 34.6% (active); for `O=C(CSc1nnc(-c2ccc([N+](=O)[O-])cc2)o1)Nc1ccccn1`, -0.57%; for `O=C(N/N=C/c1ccc([N+](=O)[O-])o1)c1cccc(S(=O)(=O)N2CCOCC2)c1`, 0.27%. For `Cc1ccc(N2C(=O)c3ccccc3C2(O)c2ncc[nH]2)cc1` (centres undefined) the value was 55.4% (active); for `CC(=O)Nc1ccc(S(=O)(=O)N(C)c2ccc(OCC(=O)OCC(=O)N3CCCCC3)cc2)cc1`, -2.79%; for `COc1ccc(C(=O)n2nc(-c3ccc(C)cc3)nc2N)cc1OC`, -7.73%. With `CC1=C/C(=N\OS(=O)(=O)c2ccccc2)C=CC1=O`, the inhibition was 17.7%. Take `CCOC(=O)N1CCN(C(c2cccnc2)c2ccc3cccnc3c2O)CC1` (centres undefined): the inhibition is 41.4% [fluorescence artefact?] (active). For `COc1ccccc1NC(=O)CSc1nc2sc(C)c(C)c2c(=O)n1Cc1ccco1` the value was -13.8%; for `CC1CC1C(=O)OCC(=O)c1c(N)n(C)c(=O)n(C)c1=O` (centres undefined), 1.81%; for `C=C1CCN([C@H](C(=O)NCc2cc(OC)c(OC)c(OC)c2)C(C)C)S(=O)(=O)c2ccccc21`, -2.58%. `O=C(NCc1ccccn1)c1ccc2nc(-c3ccco3)c(-c3ccco3)nc2c1`: the inhibition is 2.59%.

For the compound `O=C(N/N=C/c1ccc([N+](=O)[O-])cc1)c1c[nH]c2ccccc12`, the inhibition is -2.85%. For the compound `O=C(CSC(=S)N1CCOCC1)c1ccccc1`, the inhibition is 9.18%. The value for `CC(=O)Nc1cccc(/C(C)=N/NC(=O)c2c(-c3ccccc3Cl)noc2C)c1` was 1.91%; that for `Cc1ccc(Nc2ccc(C(N)=O)cc2[N+](=O)[O-])cc1` was -0.72%.

`CCOC1CS(=O)(=O)CC1OCC` (centres undefined): the inhibition was -1.77%.

On to `Cc1c(-c2cccc(Cl)c2)nc2ccccc2c1C(=O)OCC(=O)N(C)C1CCS(=O)(=O)C1` (centres undefined), for which the inhibition is 2.67%. For the compound `CCOc1ccc(-n2cnc3c(=O)[nH]c(N)nc32)cc1`, the inhibition was -1.7%. For `Cc1cc(C)n(-c2nnc(N3CCN(c4ccccc4)CC3)nn2)n1` the value was 1.58%.

With `Cc1cc(C(=O)N/N=C/c2ccccc2[N+](=O)[O-])c(C)o1`, the inhibition is 2.6%. Turning to `COc1ccc(/C=C/C(=O)Nc2ccc(C)cc2)cc1S(=O)(=O)N1CCOCC1`, the inhibition was -7.24%. The value for `Cc1cc(Br)ccc1SCC(=O)OCC(=O)NCc1ccc2c(c1)OCO2` was 2.11%; that for `Cc1noc(C)c1CSc1nc2cc(S(=O)(=O)N3CCOCC3)ccc2o1` was 38.2% (active); that for `CC1CCN(CC(=O)c2c[nH]c3ccccc23)CC1` was -20.8%. On to `S=c1[nH]nc(-c2ccco2)n1/N=C/c1ccc(Br)s1`, for which the inhibition was 49.9% (active). Consider `O=C(Cc1cccs1)Nc1nnc(C2CC2)s1`, for which the inhibition was -4.66%. Consider `C=CCn1c(-c2ccccc2OCC)n[nH]c1=S`, for which the inhibition is -7.58%.

Regarding `O=C(COC(=O)/C=C/c1ccc(S(=O)(=O)N2CCCCCC2)cc1)NCc1ccccc1Cl`, the inhibition is 2.41%. `C/C(=N\OCC(=O)O)c1ccc(Cl)cc1`: the inhibition is 1.37%.

`COc1ccc(N2CCN(C(=S)Nc3ccc(S(N)(=O)=O)cc3)CC2)cc1`: the inhibition was 2.56%. As to `COC(=O)c1c(C)[nH]c(C)c1-c1ccc([N+](=O)[O-])cc1`, the inhibition was 5.04%.

For the compound `O=C(Cn1cnc2cc([N+](=O)[O-])ccc2c1=O)NC(=O)NCc1ccccc1`, the inhibition is 90.5% (active). On to `N#C/C(C(=O)N1CCOCC1)=C1/SC(Cc2ccc(F)cc2)C(=O)N1c1ccccc1` (centres undefined), for which the inhibition was 2.54%.

As for `CCOc1ccc(/C=N/NC(=O)CSc2ccccn2)cc1O`, the inhibition is -2.92%. On to `Cc1ccc(C)c2c1cc(C)c1nnc(SCC(=O)Nc3cccc(C(=O)O)c3)n12`, for which the inhibition was 92.4% (active). For the compound `COC(=O)Cn1c(O)c(N=NC(=O)OC)c2ccccc21`, the inhibition was 94.3% (active). Take `O=C(NNS(=O)(=O)c1ccccc1C(F)(F)F)c1cc2ncc(C(F)(F)F)cc2s1`: the inhibition is 9.76%. As for `O=C(Cc1ccccc1)NCC1OCCc2ccccc21` (centres undefined), the inhibition was -5.93%. For `C=CCn1c(-c2sc(-c3ccccc3)nc2C)n[nH]c1=S` the value was 3.95%; for `Cc1cc2cc(CNC(=O)c3ccc(S(=O)(=O)N4CCOCC4)cc3)ccc2[nH]1`, -23.9%; for `O=C(Cc1c[nH]c2ccccc12)OCCOC(=O)Cc1c[nH]c2ccccc12`, 0.18%. In the case of `Cc1ccc(NC(=S)NC2CCCC2)cc1`, the inhibition is 1.43%. In the case of `CCOC(=O)CCCNC(=O)COC(=O)c1cc(Br)c(Br)s1`, the inhibition is -0.44%.

With `CC(NCc1nc2ccccc2n1C)C12CC3CC(CC(C3)C1)C2` (centres undefined), the inhibition was 3.84%.

With `Cc1ccc(SCC(=O)Nc2ccc3c(c2)OCCO3)cc1`, the inhibition is 0.94%. As to `CCOc1cc(C(=O)OCC(=O)Nc2cccc(C)c2)ccc1OCC(=O)N1CCOCC1`, the inhibition was 0.63%. For the compound `CCCCNC(=O)N1CCN(S(C)(=O)=O)CC1`, the inhibition is 2.45%.

For `O=C(OCC(=O)c1c[nH]c2ccccc12)c1cccc(O)c1`, the inhibition was 49.4% (active). On to `Cc1cc(C)cc(NC(=O)COC(=O)c2cc(C)oc2C)c1`, for which the inhibition is -0.87%.

Take `O=C(Nc1ccc(-c2csc(Nc3cccc(C(F)(F)F)c3)n2)cc1)c1cccc(C(F)(F)F)c1`: the inhibition was -4.77%. Consider `COCCNC(=O)Nc1ccc2nc(-c3ccco3)c(-c3ccco3)nc2c1`, for which the inhibition is 53.1% (active). For `COc1ccc([C@H]2[C@H](C(C)=O)N3N=Cc4ccccc4C3C23C(=O)OC(C)(C)OC3=O)cc1` (some centres undefined), the inhibition was 34.6% (active).

For the compound `NC(N)=NCCCc1cn(CC(=O)N2CCNCC2)nn1`, the inhibition was 0.73%.
